Consider 94 compounds from PubChem BioAssay AID624483 (NMMLSC, 2012).

Among all 360,000 compounds or so, about 11,000 (3.1%) were called active. Another 2% or so got no clear call; they are omitted. The sample holds actives, similar compounds and a random draw of the others, so the mix is not that of the screen. Rule as the data show it: active = fluorescence intensity above about 16000; inconclusive = no clear call, values can overlap the other calls; inactive = below that.

The assay is described as follows: counter-screen for toxin protease inhibitors: compound fluorescence, primary screen, artefact control for toxin protease inhibitor project, biochemical, multiplex microsphere, HTS (AID 624483). The following applies: compound autofluorescence counterscreen, microsphere flow cytometry; active compounds read high. For orientation: The purpose of a counterscreen is to sort out artefacts and off-target activity.
Regarding `CCCC/S(C)=N/S(=O)(=O)c1ccc(C)cc1` (centres undefined), the fluorescence intensity is 1940 (inactive).

As to `Cc1ccc(SCC2=NNC(=O)C2)cc1`, the fluorescence intensity is 22700 (active). Turning to `CC(=O)Nc1ccccc1C(=O)C(=O)Nc1ccc(F)cc1`, the fluorescence intensity was 19600 (active).

With `Cc1ccc2nc(-c3ccco3)c(Cc3cccc(Cl)c3)n2c1`, the fluorescence intensity is 4970 (inactive). On to `CC(=O)Nc1ccc(S(=O)(=O)NC2Cc3ccccc3C2)cc1`, for which the fluorescence intensity was 4250 (inactive). As to `Cn1c(=O)[nH]c(=O)c2c1nc(N(CCO)Cc1ccccc1)n2Cc1ccccc1Cl`, the fluorescence intensity was 19800 (active).

Take `CCOc1ccc(-c2cn(S(=O)(=O)c3cccc4nsnc34)nc2N)cc1`: the fluorescence intensity is 4610 (inactive).

With `CCCCc1nnc(NC(=O)CSc2nc(N)cc(=O)[nH]2)s1`, the fluorescence intensity was 4560 (inactive). Consider `O=C(NC(=S)Nc1cccc(-c2ccc(CO)o2)c1)c1cccs1`, for which the fluorescence intensity is 4550 (inactive). As to `CC1(C)CC(CC(=O)O)C(=O)O1` (centres undefined), the fluorescence intensity is 4100 (inactive).

Consider `Cc1ccc(C(O)c2ncc(-c3ccccc3F)[nH]2)cc1F` (centres undefined), for which the fluorescence intensity was 3620 (inactive). Consider `CC(C)C[C@H]1CNC(=O)C(=O)N1C[C@H]1CCCN1C[C@H](Cc1ccc(O)cc1)N1C[C@H](CC(C)C)N(CC2CCCCCC2)C(=O)C1=O`, for which the fluorescence intensity was 4880 (inactive). Take `CNC(=S)NNC(=O)c1sccc1OCc1ccccc1`: the fluorescence intensity is 22300 (active). Regarding `COc1ccc(C(=O)Cn2nnc(-c3ccc(N4CCOCC4)cc3)n2)cc1OC`, the fluorescence intensity was 24200 (active). For `CCc1cc2cc(OC)ccc2nc1SCC(=O)Nc1cc(OC)c(OC)cc1C(=O)O` the value was 4520 (inactive); for `COC(=O)c1nc2n(n1)C(c1ccc([N+](=O)[O-])cc1)C(C(=O)Nc1ccc(Cl)cc1)=C(C)N2` (centres undefined), 2390 (inactive).

Consider `CC1CC(C)CN(CC(=O)Nc2ccc(S(N)(=O)=O)cc2)C1` (centres undefined), for which the fluorescence intensity was 4900 (inactive).

As to `Cc1nnc(SCC(=O)Nc2ccc(S(=O)(=O)Nc3ccc(Cl)nn3)cc2)s1`, the fluorescence intensity was 5340 (inactive). `COc1cccc(CNC(=O)C2CC(=O)N(C3CCCCCCC3)C2)c1` (centres undefined): the fluorescence intensity was 5720 (inactive). With `Cc1ccc(-c2nnc(SCC(=O)N/N=C/c3cccs3)n2-c2ccc(C)cc2)cc1`, the fluorescence intensity was 2620 (inactive). The value for `O=C(OC1CC2CC1[C@H]1CCCCN1C2=O)N1CCOCC1` (some centres undefined) was 5270 (inactive); that for `COc1cccc(NC(=O)CCc2nnc3ccc(N4CCC(C)CC4)nn23)c1` was 5600 (inactive).

Turning to `CCn1c(SCC(=O)Nc2cc(C)ccc2C)nnc1-c1cnccn1`, the fluorescence intensity was 4580 (inactive). As to `CC(C)Nc1nc(NCCOc2ccccc2Cl)c2sccc2n1`, the fluorescence intensity was 4090 (inactive).

In the case of `Cc1cc(C)cc(NC(=O)CSCc2cnn(-c3ccccc3)c2-n2cccc2)c1`, the fluorescence intensity is 3720 (inactive). For the compound `CCNC(=O)C1(C)CCCN(C(=O)c2c(C)noc2C)C1` (centres undefined), the fluorescence intensity is 2990 (inactive).

`CCCS(=O)(=O)NC(=O)C1(C)CCCN(C(=O)c2cccs2)C1` (centres undefined): the fluorescence intensity is 3930 (inactive). For `O=C(CNS(=O)(=O)c1ccc(Br)s1)NCc1ccc2c(c1)OCO2` the value was 24800 (active); for `CCOC(=O)N1CCC(NC(=O)C(C)n2c3ccccc3c3cnn(C)c(=O)c32)CC1` (centres undefined), 3150 (inactive). The value for `COc1ccc(C2=NO[C@@H]3C(=O)N(Cc4ccccc4)C(=O)[C@H]23)cc1OC` was 8330 (inactive). With `CNc1nc2c(C)cccn2c(=O)c1C=Nc1ccc(OC)cc1`, the fluorescence intensity was 4140 (inactive). As for `CCCNC(=O)C1(C)CCN(C(=O)c2cc(F)ccc2C)C1` (centres undefined), the fluorescence intensity was 3600 (inactive). For `CCn1c(CSc2nncn2-c2ccc(OC)cc2)nc2cc(S(=O)(=O)N(C)C)ccc21` the value was 20000 (active). With `CN(Cc1ccccc1)c1nc2c(c(=O)[nH]c(=O)n2C)n1CCSc1nc2ccccc2[nH]1`, the fluorescence intensity was 3450 (inactive).

For the compound `Cc1noc(C)c1C(=O)NCCc1ccc(S(N)(=O)=O)cc1`, the fluorescence intensity was 4000 (inactive). The value for `CC1CCN(S(=O)(=O)c2ccc(S(=O)(=O)NCc3ccco3)cc2)CC1` was 6420 (inactive); that for `Cc1cccc(C)c1NC(=O)CN1CCN(c2ccc(F)cc2)CC1` was 5760 (inactive); that for `CC1CCC(NS(=O)(=O)c2ccc3c(c2)n(C)c(=O)c(=O)n3C)CC1` (centres undefined) was 22600 (active). The value for `O=S(=O)(c1ccc(Cl)cc1)N1CCCN(c2ccc(C(F)(F)F)cn2)CC1` was 6060 (inactive); that for `O=C(c1ccc(Cl)c([N+](=O)[O-])c1)N1CCN(c2ccccc2)CC1` was 4410 (inactive). Regarding `O=C1NC[C@@H](CCCCN2CCN(CCc3ccc(O)cc3)C(=O)C2=O)N(CC2CCCCC2)C1=O`, the fluorescence intensity was 6050 (inactive). On to `CCOc1ccc(NC(=O)c2cccc3c2C(=O)N(CC2CCCO2)C3)cc1` (centres undefined), for which the fluorescence intensity is 6080 (inactive). On to `C/C(=N\NC(=S)Nc1ccc(C)cc1)c1cc2ccccc2o1`, for which the fluorescence intensity was 4230 (inactive).

With `COC(=O)CNC(=O)c1ccc2c(c1)S(=O)(=O)c1ccccc1C2=O`, the fluorescence intensity was 2970 (inactive). The value for `CCOc1ccc(-c2nc(C)sc2CC(=O)O)cc1` was 22400 (active); that for `CCn1c(SCC(=O)NNC(=O)c2ccc(OC)cc2)nnc1C(C)C` was 6340 (inactive). Take `COc1ccc(S(=O)(=O)NC(=O)C2(C)CCN2C(=O)c2ccccc2CCc2ccccc2)cc1` (centres undefined): the fluorescence intensity was 3970 (inactive).

Turning to `c1ccc(COc2ccccc2CNCc2cccnc2)cc1`, the fluorescence intensity is 7500 (inactive). Regarding `Cc1cc(C)c(NC(=S)N2CCCC2C(=O)O)c(C)c1` (centres undefined), the fluorescence intensity was 2490 (inactive). Consider `Cc1cccc(C)c1N1CCN(S(=O)(=O)N2CCOCC2)CC1`, for which the fluorescence intensity was 23800 (active). Turning to `CCOc1ccc(NC(=O)c2ccccc2NS(C)(=O)=O)cc1`, the fluorescence intensity was 9540 (inactive). As for `CC(=O)Nc1cccc(-c2cc(NC=O)c3ncc(-c4ccc(F)c(Cl)c4)n3c2)c1`, the fluorescence intensity is 4090 (inactive). Turning to `CC(C)(C)c1ccc(CN2C(=O)CN=C(c3ccccc3)c3ccccc32)cc1`, the fluorescence intensity is 16300 (active). For `O=C1NC(c2ccccc2)Oc2ccccc21` (centres undefined) the value was 3320 (inactive). Regarding `COC(=O)/C(NC(C)=O)=C(\C)c1ccc(Cl)cc1`, the fluorescence intensity was 17300 (active). As to `C/C(=N\N)c1c(-c2ccccc2)c2cc(Br)ccc2[nH]c1=O`, the fluorescence intensity was 3410 (inactive). Regarding `CNc1cncc(-c2cccc(C(=O)N3CCOCC3)c2)n1`, the fluorescence intensity is 3830 (inactive).

As for `COc1ccccc1CNC(=O)C1CCN(S(C)(=O)=O)CC1`, the fluorescence intensity was 8350 (inactive). The value for `O=C(CCc1nc2sc3c(c2c(=O)[nH]1)CCCC3)NCC(=O)Nc1ccccc1Br` was 3820 (inactive); that for `Cc1ccc(NC(=O)NC(=O)N(C2CCCCC2)S(=O)(=O)c2ccccc2)cc1` was 9210 (inactive). The value for `O=S(=O)(NCCc1ccccc1)c1ccccc1` was 3470 (inactive); that for `CCN(c1ccccc1)S(=O)(=O)c1cc(C(=O)NCc2ccccn2)ccc1C` was 6330 (inactive); that for `CC(=O)N(C1=NCCCS1)c1ccccc1F` was 24900 (active). Take `COc1ccc(Cn2c(=S)[nH]c3cc(C(=O)NCCCN4CCOCC4)ccc3c2=O)cc1`: the fluorescence intensity was 5500 (inactive).

For the compound `O=[N+]([O-])c1ccccc1/C=N/n1c(COc2ccccc2)n[nH]c1=S`, the fluorescence intensity is 22400 (active). On to `CCOC(=O)c1nnn(-c2nonc2OC)c1-c1ccccc1`, for which the fluorescence intensity was 20500 (active). `Cc1ccc(NC(=O)CSc2nnc(-c3cnccn3)n2Cc2ccco2)cc1C`: the fluorescence intensity was 3350 (inactive). The value for `COc1ccc(N2CCN(C(c3cc4ccc(C)cc4[nH]c3=O)c3nnnn3C3CCCC3)CC2)cc1` (centres undefined) was 24400 (active). In the case of `CC(=O)c1cccc(-c2cnc3c(NC=O)cc(-c4ccccc4Oc4ccccc4)cn23)c1`, the fluorescence intensity was 2970 (inactive). In the case of `CCOc1ccc(NC(=O)c2ccc(NC(=O)C3CCCO3)cc2)cc1` (centres undefined), the fluorescence intensity is 5940 (inactive). For `Cc1cc(C)cc(OCc2nnc(SCC(=O)OC3CCCCC3)o2)c1` the value was 19000 (active); for `CCCCN1C(=O)C(CC(=O)NCc2cccs2)CC(C(=O)N2CCCCCC2)=C1C` (centres undefined), 5770 (inactive). For `CC1CCN(Cc2nc(-c3ccc(Cl)cc3)no2)CC1`, the fluorescence intensity was 6270 (inactive). `Cn1c(SCC(=O)C(C)(C)C)nnc1-c1ccccn1`: the fluorescence intensity is 9760 (inactive). For the compound `Cn1c(=O)cc(OCCCC(=O)N2CCN(c3ccccn3)CC2)c2ccccc21`, the fluorescence intensity was 19100 (active). `CC(C)c1ccc(NC(=O)NC2CCCCC2)cc1`: the fluorescence intensity is 10400 (inactive).

As for `CSc1ncccc1C(=O)Nc1cccc(S(=O)(=O)N2CCOCC2)c1`, the fluorescence intensity is 4320 (inactive). In the case of `Fc1cccc(Cc2c(-c3cccc(Cl)c3)nc3ccc(Br)cn23)c1`, the fluorescence intensity was 19700 (active). Consider `COC(=O)c1ccc(C)c(NC(=O)Cn2c(C)csc2=O)c1`, for which the fluorescence intensity is 3770 (inactive). As for `CN(c1cccc(NC(=O)c2ccc(CN3CCc4ccccc4C3)cc2)c1)S(C)(=O)=O`, the fluorescence intensity is 3600 (inactive). For `O=C(Nc1ccccc1)c1ccccc1NC(=O)C(F)(F)F` the value was 9920 (inactive); for `O=C(NN=Cc1ccccc1O)C(=O)NN=Cc1ccccc1O`, 3880 (inactive).

Turning to `O=C(Nc1ccc(Cl)cc1)C1Cc2c(-c3ccc4c(c3)OCO4)ccnc2O1` (centres undefined), the fluorescence intensity is 3410 (inactive). On to `COc1ccc(NC(=O)CN2C(=O)COc3ccc(S(=O)(=O)N4CCOCC4)cc32)cc1`, for which the fluorescence intensity was 4800 (inactive). As to `Cc1cc(S(=O)(=O)NCC(C)C)ccc1OCC(=O)NC1CC1`, the fluorescence intensity was 5980 (inactive).

Take `Cn1c2c(c(=O)n(C)c1=O)[C@@H]1c3c(ccc4ccccc34)OC[C@@H]1CO2`: the fluorescence intensity was 3510 (inactive).

On to `CCOc1ccc(-c2noc(CCC(=O)NC3CCCC3)n2)cc1OC`, for which the fluorescence intensity is 4230 (inactive).

In the case of `O=C(NCc1cccnc1)c1ccccc1NC(=O)c1c(F)cccc1F`, the fluorescence intensity was 5910 (inactive). `O=C(NCc1nnnn1-c1ccc(Cl)cc1)c1ccc([N+](=O)[O-])o1`: the fluorescence intensity was 3830 (inactive). Take `Cc1noc(C)c1C(=O)OCC(=O)/C=C1\N(C)c2ccccc2C1(C)C`: the fluorescence intensity is 23200 (active).

Turning to `Cn1c(Cc2cccs2)nnc1SCC(=O)Nc1ccccc1`, the fluorescence intensity was 5420 (inactive). For `CN(C)S(=O)(=O)N1CCN(c2ccc([N+](=O)[O-])cc2)CC1`, the fluorescence intensity was 4070 (inactive).

For `COc1ccc(S(=O)(=O)Nc2cccnc2)c(Cl)c1Cl`, the fluorescence intensity is 3840 (inactive). On to `CC(=O)c1c(O)n(C2CCCCCC2)c(=O)[nH]c1=O`, for which the fluorescence intensity is 2970 (inactive).
